The values that follow come from PubChem BioAssay.

A short description of test [1]: rapamycin-like changes in RPL19A-GFP expression – cell-based, S. cerevisiae, multiplex flow cytometry, primary screen (AID 1862; in the data active = percent of DMSO control GFP below about 86%;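 note: lower values mimic rapamycin by blocking the RPL19A rise seen in DMSO cells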). The settings on record: S. cerevisiae RPL19A-GFP strain, flow cytometry fluorescence, 3 h; at 10 µM; stronger effect = lower value.
The nature of test [2]: TOR pathway GLN3 branch reporter MEP2-GFP changes – S. cerevisiae, multiplex flow cytometry, primary screen (AID 1867;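 active = GFP response, as percent of the DMSO control, above the screen-wide mean plus 3 SD, about 139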;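 note: median GFP channel fluorescence of barcode-gated MEP2-GFP cells measured by flow cytometry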). Particulars: S. cerevisiae MEP2-GFP strain, 3 h, at 10 µM, stronger effect = higher value, 100% means same as DMSO wells.
The nature of test [3]: TOR pathway RTG branch CIT2 reporter changes – S. cerevisiae, GFP fusion, multiplex flow cytometry, primary screen (AID 1870;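 active = percent response above a set limit, the screen-wide mean plus 3 SD, cut at about 130% in these data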;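 note: barcoded CIT2-GFP strain pooled with four other GFP strains with rapamycin as positive control; median GFP fluorescence per well over plate mean of DMSO wells so 100% = DMSO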). The settings on record: S. cerevisiae CIT2-GFP expression, 3 h, at 10 µM, stronger effect = higher value.
The nature of test [4]: TOR pathway LAP4-GFP level changes – S. cerevisiae, multiplex flow cytometry, primary screen (AID 1873;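 active = GFP signal, as percent of the solvent control, above the screen mean plus 3 SD, about 149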). Particulars: S. cerevisiae LAP4-GFP expression, 3 h, at 10 µM, stronger effect = higher value.
A short description of test [5]: yeast AGP1-GFP level changes, GLN3 branch – cell-based, multiplex flow cytometry, S. cerevisiae, primary screen (AID 1887;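 active = GFP signal above the screen-wide mean plus 3 SD, that is over about 124.5% of the solvent control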;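 note: AGP1-GFP fusion strain of S. cerevisiae within a five-strain barcoded multiplex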). The settings on record: 3 h, at 10 µM, stronger effect = higher value.
Test [6] in a line: reduced mouse 2C T cell binding to pMHC/ICAM-1 vesicles – MLPCN validation set, flow cytometry, LFA-1/ICAM-1 modulator project, pilot screen (AID 2523;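 active = response below a set limit, under 55% cells CD8-positive and vesicle-bound, and CD8 cells' 90th-percentile brightness under 279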;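 for vesicle binding response: mean PE anti-B7-1 fluorescence of CD8+ cells relative to row control; 100% = QL9-loaded vesicles with DMSO vehicle in the same plate row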). Particulars: 2C mouse CD8+ T cells, at 7 µM, stronger effect = lower value; double positive events: measured here: CD8+/vesicle+ event percentage.
In test [7] the target is Integrin beta-1 (Homo sapiens) + Integrin alpha-4 (Homo sapiens) (UniProt P13612+P05556). As to the kind of experiment: alpha4beta1 integrin LIBS antibody binding reduction – U937 cells, HUTS-21 mAb, flow cytometry, validation set, VLA-4 allosteric modulator project, pilot screen (AID 2674;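 active = inhibition above 50%, about 3 SD of the validation set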;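 note: antibody binding induced by the VLA-4 ligand LDV present at three times its Kd; 0% = LDV ligand with antibody and no compound and 100% = antibody without LDV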). Particulars: HUTS-21 LIBS mAb binding, at 6.7 µM, stronger effect = higher value, binding induced by LDV ligand.

Test [8] in a line: calorie-restriction mimetic ROS inhibitors, yeast – validation compound set, pilot screen (AID 2706;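 active = superoxide response below 65% of plate, a cut near 3 SD across the whole screen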;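 note: yeast exposed to compound for one week at 30 degrees C before staining; 100% = mean of all compound wells on the same plate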). Particulars: S. cerevisiae aging, superoxide DHE fluorescence; at 10 µM; stronger effect = lower value.
Test [9] has as its target Beta-adrenergic receptor kinase 1 (Homo sapiens) (UniProt P25098). As to the kind of experiment: GRK2 binders displacing RNA aptamer, biochemical, validation, human GRK2, bead flow cytometry (AID 488806;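 active = aptamer binding inhibition above 30%, about 3 SD of noise from non-fluorescent compounds; inactive = inhibition at or below 30%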). The settings on record: bead-bound GRK2, FAM-aptamer displacement, at 10 µM, stronger effect = higher value.
The target in test [10] is Beta-2 adrenergic receptor (Homo sapiens) (UniProt P07550). As to the kind of experiment: agonist-induced loss of surface beta2AR – cell-based, FAP fluorogen, flow cytometry, validation set, pilot screen (AID 504459;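 active = percent response above 42, roughly 3 SD of non-fluorescent test compounds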;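 note: agonist-driven loss of surface beta2AR via internalization measured by FAP dye flow cytometry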). The settings on record: Am2.2-beta2AR cells, at 10 µM, stronger effect = higher value.
The target in test [11] is AP-2 complex subunit beta (Homo sapiens) (UniProt P63010). As to the kind of experiment: beta-arrestin/AP2 interaction blockers – biochemical, validation set, GST-AP2 beads, flow cytometry, pilot screen (AID 504541;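 active = inhibition above 54%, about 3 SD of non-fluorescent compounds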;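 note: AP2 carries R879A mutation and is captured from E. coli lysate; bead-bound FITC arrestin peptide fluorescence measuring arrestin peptide binding to AP2; 0% = DMSO wells and 100% = excess unlabeled arrestin peptide control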). The settings on record: FITC arrestin peptide, at 10 µM, stronger effect = higher value, AP2 beta2 appendage fragment, R879A mutant.
A short description of test [12]: cytosolic pH regulators acting via V-ATPase – S. cerevisiae, pHLuorin, HTS validation (AID 504600; in the data active = response above about 15%;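 note: plate controls were DMSO for no effect and reference compound for full effect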). Particulars: V-ATPase proton transport, at 10 µM, stronger effect = higher value.
Test [13] has as its system anti-desmoglein-3 scFv antibody binding to human DSG3. As to the kind of experiment: blockers of pathogenic pemphigus antibody–desmoglein-3 binding – biochemical, validation compound set, bead-based, flow cytometry, pilot screen (AID 588368).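 Note: signal is the median channel fluorescence of bead-bound GFP antibody.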 The settings on record: Protein G beads, DSG3-Fc, scFv-GFP binding, at 10 µM, stronger effect = lower value.
The nature of test [14]: Nile Red efflux blockade in pump-expressing yeast – validation compound set, multiplex, phenotypic, pilot screen (AID 588506;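 active = efflux inhibition above 0.42, the validation set average plus 4 SD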;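 note: Nile Red retained in cells so higher fluorescence means more efflux inhibition; 0 = negative control wells and 1 = enniatin B 25 µM full block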). Particulars: S. cerevisiae pump-expressing triplex, Nile Red efflux flow cytometry; at 10 µM; stronger effect = higher value; the pumps come from Candida albicans.
In test [15] the target is ATP-binding cassette sub-family B member 6 (Homo sapiens) (UniProt Q9NP58). Nature of the test: blockers of ABCB6-driven porphyrin uptake – K562-ABCB6 cells, flow cytometry, validation set, pilot screen (AID 588550;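 active = inhibition above the screen-wide mean plus 3 SD, about 51%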;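 note: 0% = DMSO wells and 100% = benzethonium chloride 70 µM positive control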). Particulars: K562-ABCB6 porphyrin accumulation, 1 h, at 10 µM, stronger effect = higher value.
Test [16] is described as follows: AML differentiation inducers, ER-HoxA9 marrow cells – cell-based, GFP/MAC1 double positive, flow cytometry, validation set, primary screen (AID 588685;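 active = differentiation response of at least 50%, scaled between solvent and reference control, from cells with both markers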;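 note: compound exposure lasts four days before antibody staining and flow analysis; 0% = DMSO wells and 100% = 5 µM fulvestrant positive control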). The settings on record: stronger effect = higher value, normalized: vehicle 0, fulvestrant 100.

Molecules are shown by their SMILES. Inconclusive results are not listed. Active and inactive are the calls of the source.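 Rule for the calls, unless noted: active = binding below the plate cutoff, the plate median minus 3 SD, with a reading above zero; inconclusive = below the plate cutoff but reading exactly zero; inactive = the rest.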

Chain of AP-2 complex subunit beta (Homo sapiens) (P63010 whole entry, looked up, the tested form may be a part, one chain of several): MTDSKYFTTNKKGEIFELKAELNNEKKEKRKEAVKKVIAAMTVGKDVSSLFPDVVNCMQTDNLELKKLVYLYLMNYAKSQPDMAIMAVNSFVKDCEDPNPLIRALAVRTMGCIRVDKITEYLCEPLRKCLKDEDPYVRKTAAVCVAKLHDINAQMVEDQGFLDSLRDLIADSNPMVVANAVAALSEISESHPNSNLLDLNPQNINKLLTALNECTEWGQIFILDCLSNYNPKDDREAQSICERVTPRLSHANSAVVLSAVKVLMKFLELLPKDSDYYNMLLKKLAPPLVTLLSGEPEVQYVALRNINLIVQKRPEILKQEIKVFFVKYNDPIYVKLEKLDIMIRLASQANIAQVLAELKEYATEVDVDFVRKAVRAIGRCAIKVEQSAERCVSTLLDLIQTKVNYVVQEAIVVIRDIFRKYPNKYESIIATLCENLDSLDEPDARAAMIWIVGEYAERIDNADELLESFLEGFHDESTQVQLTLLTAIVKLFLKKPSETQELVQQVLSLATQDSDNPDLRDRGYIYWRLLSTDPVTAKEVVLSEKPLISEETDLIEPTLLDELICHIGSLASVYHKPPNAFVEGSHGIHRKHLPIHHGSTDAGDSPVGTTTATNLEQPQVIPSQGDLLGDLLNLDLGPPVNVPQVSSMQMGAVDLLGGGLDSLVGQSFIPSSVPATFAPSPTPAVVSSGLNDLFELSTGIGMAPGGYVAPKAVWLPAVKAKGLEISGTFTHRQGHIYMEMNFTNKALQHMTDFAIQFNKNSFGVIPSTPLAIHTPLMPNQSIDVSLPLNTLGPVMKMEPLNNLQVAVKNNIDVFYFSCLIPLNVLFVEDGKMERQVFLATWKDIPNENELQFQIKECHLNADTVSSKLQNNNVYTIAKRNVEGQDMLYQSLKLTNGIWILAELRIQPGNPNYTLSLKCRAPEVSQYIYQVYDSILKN
Chain of Beta-2 adrenergic receptor (Homo sapiens) (P07550 whole entry, looked up): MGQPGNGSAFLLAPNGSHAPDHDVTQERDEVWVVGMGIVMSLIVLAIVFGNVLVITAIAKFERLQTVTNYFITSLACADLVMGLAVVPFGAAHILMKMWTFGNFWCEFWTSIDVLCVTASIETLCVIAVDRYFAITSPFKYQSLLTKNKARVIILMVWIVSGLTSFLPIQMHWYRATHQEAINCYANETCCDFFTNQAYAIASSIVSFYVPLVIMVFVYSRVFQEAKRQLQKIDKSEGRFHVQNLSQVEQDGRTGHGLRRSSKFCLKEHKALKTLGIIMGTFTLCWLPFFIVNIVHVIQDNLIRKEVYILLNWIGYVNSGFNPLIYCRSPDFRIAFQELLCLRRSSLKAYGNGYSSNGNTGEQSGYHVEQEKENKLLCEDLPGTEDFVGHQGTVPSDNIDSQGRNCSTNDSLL
Chain of ATP-binding cassette sub-family B member 6 (Homo sapiens) (Q9NP58 whole entry, looked up): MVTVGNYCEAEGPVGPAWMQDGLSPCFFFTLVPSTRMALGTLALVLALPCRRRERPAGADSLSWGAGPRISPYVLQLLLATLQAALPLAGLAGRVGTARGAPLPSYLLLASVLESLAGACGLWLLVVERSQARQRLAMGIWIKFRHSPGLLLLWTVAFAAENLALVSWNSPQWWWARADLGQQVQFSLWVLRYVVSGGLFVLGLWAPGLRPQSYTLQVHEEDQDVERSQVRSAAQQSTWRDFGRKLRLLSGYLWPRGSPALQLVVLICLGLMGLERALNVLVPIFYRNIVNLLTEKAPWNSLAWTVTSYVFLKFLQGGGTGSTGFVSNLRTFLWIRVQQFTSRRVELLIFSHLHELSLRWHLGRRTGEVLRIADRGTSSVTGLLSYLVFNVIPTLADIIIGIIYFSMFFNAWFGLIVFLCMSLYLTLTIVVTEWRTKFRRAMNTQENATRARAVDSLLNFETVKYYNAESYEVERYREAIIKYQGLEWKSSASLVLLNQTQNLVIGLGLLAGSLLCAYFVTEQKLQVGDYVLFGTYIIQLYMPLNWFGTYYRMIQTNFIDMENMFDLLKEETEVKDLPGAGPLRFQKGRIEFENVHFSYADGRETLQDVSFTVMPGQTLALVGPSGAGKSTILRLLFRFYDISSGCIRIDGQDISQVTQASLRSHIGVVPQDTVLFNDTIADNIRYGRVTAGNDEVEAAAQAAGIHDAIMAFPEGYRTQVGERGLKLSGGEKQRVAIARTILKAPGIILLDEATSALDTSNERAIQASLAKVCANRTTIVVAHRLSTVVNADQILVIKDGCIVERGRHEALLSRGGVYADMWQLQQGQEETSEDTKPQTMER
Chain of Integrin beta-1 (Homo sapiens) + Integrin alpha-4 (Homo sapiens) (P05556 whole entry, looked up): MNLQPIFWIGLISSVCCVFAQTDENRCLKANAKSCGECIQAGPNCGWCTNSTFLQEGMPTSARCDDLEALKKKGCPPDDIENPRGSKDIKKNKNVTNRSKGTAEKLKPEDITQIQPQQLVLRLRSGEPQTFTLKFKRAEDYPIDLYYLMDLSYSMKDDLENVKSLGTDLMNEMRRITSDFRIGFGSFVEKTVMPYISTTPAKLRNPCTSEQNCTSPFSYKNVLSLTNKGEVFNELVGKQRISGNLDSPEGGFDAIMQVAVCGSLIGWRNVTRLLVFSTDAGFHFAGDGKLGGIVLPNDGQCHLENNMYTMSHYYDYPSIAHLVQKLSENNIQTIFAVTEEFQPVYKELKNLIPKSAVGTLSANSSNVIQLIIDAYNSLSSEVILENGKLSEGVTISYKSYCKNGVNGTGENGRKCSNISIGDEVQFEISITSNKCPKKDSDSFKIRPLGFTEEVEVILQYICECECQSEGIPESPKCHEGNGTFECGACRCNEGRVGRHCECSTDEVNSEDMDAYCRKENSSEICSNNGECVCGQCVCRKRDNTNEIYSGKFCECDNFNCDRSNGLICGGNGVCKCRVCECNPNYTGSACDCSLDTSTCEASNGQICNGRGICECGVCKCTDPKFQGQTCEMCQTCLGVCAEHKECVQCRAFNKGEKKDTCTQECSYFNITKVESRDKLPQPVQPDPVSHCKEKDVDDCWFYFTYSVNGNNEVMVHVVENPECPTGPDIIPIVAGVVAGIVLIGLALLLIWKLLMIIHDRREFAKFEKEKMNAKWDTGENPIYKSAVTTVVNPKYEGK
Chain of Integrin beta-1 (Homo sapiens) + Integrin alpha-4 (Homo sapiens) (P13612 whole entry, looked up): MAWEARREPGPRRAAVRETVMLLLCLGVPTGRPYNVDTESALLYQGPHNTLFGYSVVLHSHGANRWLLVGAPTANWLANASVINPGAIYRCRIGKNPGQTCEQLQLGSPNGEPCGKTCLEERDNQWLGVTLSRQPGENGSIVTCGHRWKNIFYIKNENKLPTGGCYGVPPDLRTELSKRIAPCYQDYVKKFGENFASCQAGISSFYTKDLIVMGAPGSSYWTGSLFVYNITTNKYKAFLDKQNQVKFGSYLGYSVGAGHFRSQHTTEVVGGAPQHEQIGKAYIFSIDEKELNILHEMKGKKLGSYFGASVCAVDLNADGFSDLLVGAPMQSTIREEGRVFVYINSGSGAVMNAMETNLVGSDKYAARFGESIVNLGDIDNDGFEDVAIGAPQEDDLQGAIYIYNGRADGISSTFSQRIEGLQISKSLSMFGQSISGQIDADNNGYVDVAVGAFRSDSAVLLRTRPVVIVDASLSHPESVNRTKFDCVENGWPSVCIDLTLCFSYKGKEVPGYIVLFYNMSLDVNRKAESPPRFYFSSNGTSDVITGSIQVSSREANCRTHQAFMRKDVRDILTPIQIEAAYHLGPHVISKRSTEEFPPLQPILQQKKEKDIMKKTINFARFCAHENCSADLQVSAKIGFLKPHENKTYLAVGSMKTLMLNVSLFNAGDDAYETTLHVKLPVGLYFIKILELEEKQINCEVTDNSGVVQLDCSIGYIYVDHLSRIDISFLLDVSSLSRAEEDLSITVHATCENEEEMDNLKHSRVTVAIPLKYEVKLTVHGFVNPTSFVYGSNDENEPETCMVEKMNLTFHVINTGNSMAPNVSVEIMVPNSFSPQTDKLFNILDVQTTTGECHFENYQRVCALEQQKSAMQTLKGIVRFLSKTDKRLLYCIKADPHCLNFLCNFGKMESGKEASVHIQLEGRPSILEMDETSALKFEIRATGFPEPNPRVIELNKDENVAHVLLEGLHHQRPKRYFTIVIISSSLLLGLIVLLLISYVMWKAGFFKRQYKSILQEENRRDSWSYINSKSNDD
Chain of Beta-adrenergic receptor kinase 1 (Homo sapiens) (P25098 whole entry, looked up): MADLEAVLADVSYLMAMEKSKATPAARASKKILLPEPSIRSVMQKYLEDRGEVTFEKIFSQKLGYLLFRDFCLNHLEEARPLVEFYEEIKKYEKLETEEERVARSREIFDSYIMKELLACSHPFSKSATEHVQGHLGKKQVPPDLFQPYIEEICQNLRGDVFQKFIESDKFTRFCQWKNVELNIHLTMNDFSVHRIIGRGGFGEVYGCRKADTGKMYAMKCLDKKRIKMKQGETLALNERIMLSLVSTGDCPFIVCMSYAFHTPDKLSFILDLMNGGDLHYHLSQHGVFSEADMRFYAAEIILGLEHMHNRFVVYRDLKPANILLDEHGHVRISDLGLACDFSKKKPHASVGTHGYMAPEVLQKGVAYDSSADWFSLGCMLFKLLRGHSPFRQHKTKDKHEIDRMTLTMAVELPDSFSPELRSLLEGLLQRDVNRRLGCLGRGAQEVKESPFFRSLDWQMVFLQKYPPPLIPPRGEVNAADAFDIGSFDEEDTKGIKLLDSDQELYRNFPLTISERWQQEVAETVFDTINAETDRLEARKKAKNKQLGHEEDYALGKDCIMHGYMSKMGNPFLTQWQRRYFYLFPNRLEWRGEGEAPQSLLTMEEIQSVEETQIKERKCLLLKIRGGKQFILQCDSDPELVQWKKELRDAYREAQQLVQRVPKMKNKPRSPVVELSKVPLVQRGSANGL

As for `CC(=O)OC(C)C[N+](C)(C)C` (stereo not drawn), in test [1], the percent of DMSO control GFP is 103% (inactive). Moreover, the GFP response vs DMSO in test [2] is 102% (inactive); in [4], 115% (inactive). In addition, the percent response of DMSO control in test [3] was 96.4% (inactive). Besides, in [5], the GFP response, % of DMSO was 124% (inactive). The compound further showed a double positive events in test [6] of 65.5%. In addition, the vesicle binding response in test [6] is 191% (inactive). In addition, the inhibition in test [7] is -7.08% (inactive); in [11], -17.2% (inactive); in test [15], 6% (inactive). Moreover, the superoxide response (% of plate) in test [8] was 86.6% (inactive). The aptamer binding inhibition in test [9] was 5% (inactive). Moreover, the response was -16.2% (inactive) in test [10] and 0.37% (inactive) in [12]. In addition, in test [13], the binding (% of control) was 107% (inactive). Moreover, in test [14], the efflux inhibition (fraction of control) was 0 (inactive). Besides, the differentiation response in [16] is 6.83% (inactive).
Consider `O=C1CC(c2ccc(OCCCCCOc3ccc(C4CC(=O)NC4=O)cc3)cc2)C(=O)N1` (stereo not drawn), for which the percent of DMSO control GFP in [1] was 105% (inactive). Also, the GFP response vs DMSO was 98.3% (inactive) in test [2] and 82.8% (inactive) in test [4]. Also, the percent response of DMSO control in [3] is 97.8% (inactive). Moreover, the GFP response, % of DMSO in test [5] was 92.9% (inactive). In [6], this compound returned a double positive events of 63.3%. Besides, the vesicle binding response in test [6] was 1500% (inactive). For the same compound, the inhibition in test [7] was 15.1% (inactive); in test [11], -7.1% (inactive); in test [15], 11% (inactive). Moreover, the superoxide response (% of plate) in [8] is 95% (inactive). Moreover, the aptamer binding inhibition in test [9] was 3% (inactive). The response in test [10] is 4.67% (inactive); in test [12], 2.37% (inactive). Moreover, the binding (% of control) in test [13] is 101% (inactive). For the same compound, in [14], the efflux inhibition (fraction of control) is 0.11 (inactive). Moreover, in test [16], the differentiation response was 24.7% (inactive).
For the compound `O=C(O)C(O)c1ccccc1` (stereo not drawn), the percent of DMSO control GFP in test [1] was 101% (inactive). The GFP response vs DMSO was 95.6% (inactive) in test [2] and 99.1% (inactive) in [4]. In addition, the percent response of DMSO control in test [3] is 105% (inactive). In test [5], the GFP response, % of DMSO is 102% (inactive). This compound showed a double positive events in test [6] of 53.8%. In test [6], the vesicle binding response is 90.5% (inactive). Also, the inhibition in [7] was -6.45% (inactive); in [11], -5.56% (inactive); in test [15], 12% (inactive). For the same compound, the superoxide response (% of plate) in [8] is 96.6% (inactive). In test [9], the aptamer binding inhibition was 5% (inactive). Further, the response was 3.86% (inactive) in test [10] and 1.56% (inactive) in test [12]. The binding (% of control) in test [13] is 104% (inactive). Further, in test [14], the efflux inhibition (fraction of control) is -0.12 (inactive). Also, the differentiation response in [16] was -3.11% (inactive).
With `Cc1c(OCC(F)(F)F)ccnc1CS(=O)c1nc2ccccc2[nH]1` (stereo not drawn), in test [1], the percent of DMSO control GFP is 95.1% (inactive). In addition, the GFP response vs DMSO is 101% (inactive) in [2] and 119% (inactive) in test [4]. For the same compound, the percent response of DMSO control in [3] was 97% (inactive). Further, in test [5], the GFP response, % of DMSO is 118% (inactive). Moreover, in test [6], the double positive events was 58.8%. Further, the vesicle binding response in [6] was 153% (inactive). Moreover, the figures for the inhibition in test [7], in test [11] and in [15] were -64.1% (inactive), -4.09% (inactive) and -6% (inactive), respectively. Also, the superoxide response (% of plate) in test [8] was 111% (inactive). Further, in test [9], the aptamer binding inhibition is 1% (inactive). Further, the response in test [10] is 24.6% (inactive); in test [12] it was -4.18% (inactive). The binding (% of control) in test [13] is 106% (inactive). In addition, in test [14], the efflux inhibition (fraction of control) was 0.04 (inactive). Further, the differentiation response in [16] is -4% (inactive).
